TDP1 block: qHTS Assay for Inhibitors of Tyrosyl-DNA Phosphodiesterase (TDP1). Tyrosyl-DNA phosphodiesterase 1 (Homo sapiens), Q9NUW8. recombinant TDP1, AlphaScreen DNA substrate cleavage. Potency, µM (highest dose often 130 µM), without a hit: at the top dose activity change, negative = inhibition, hits mostly inhibitors. 350,000 tested, 0.28% active; further: potency means the concentration at half of the fitted maximal effect; on the % scale 0 is the no-effect control and ±100 the full control effect; nearly all actives have a fitted effect of over 40% in size
Target sequence (Q9NUW8 whole entry, looked up): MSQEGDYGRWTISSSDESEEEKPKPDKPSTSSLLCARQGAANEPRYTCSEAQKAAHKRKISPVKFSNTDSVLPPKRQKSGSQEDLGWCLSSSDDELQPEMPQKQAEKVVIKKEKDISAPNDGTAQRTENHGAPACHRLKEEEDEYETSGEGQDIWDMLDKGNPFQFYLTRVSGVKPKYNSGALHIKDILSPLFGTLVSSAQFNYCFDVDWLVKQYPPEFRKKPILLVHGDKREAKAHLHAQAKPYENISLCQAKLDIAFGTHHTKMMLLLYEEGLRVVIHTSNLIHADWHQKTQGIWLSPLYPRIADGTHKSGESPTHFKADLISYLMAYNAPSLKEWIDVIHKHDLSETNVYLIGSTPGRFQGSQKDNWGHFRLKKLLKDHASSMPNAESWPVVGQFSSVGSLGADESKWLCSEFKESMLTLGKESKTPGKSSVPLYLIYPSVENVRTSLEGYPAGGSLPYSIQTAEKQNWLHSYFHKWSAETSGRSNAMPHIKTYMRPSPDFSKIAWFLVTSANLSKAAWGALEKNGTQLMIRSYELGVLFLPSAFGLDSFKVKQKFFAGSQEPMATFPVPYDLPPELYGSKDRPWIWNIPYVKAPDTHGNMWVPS
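Enzyme-compound mixtures sat 15 min at room temperature, followed by a 5 min reaction with 15 nM final substrate and 10 min with AlphaScreen beads. Recombinant human Tdp1 was used at 1 nM final.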
IL1B secr inh: qHTS for Inhibitors of Inflammasome Signaling: IL-1-beta AlphaLISA Primary Screen; THP-1 LPS/ATP IL-1B secretion, AlphaLISA, 16 h; active compounds read low; activity change, % at 57.5 µM; 360,000 tested, 4.7% active; in the data active means activity change below about -50%; inconclusive means mostly about -30% to -49%; further: on the % scale 0 is the no-effect control and ±100 the full control effect
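Secreted IL-1B measured by AlphaLISA bead assay after 16 h compound exposure of THP-1 cells; compounds (final up to 57.5 uM) added 1 h before LPS (250 ng/mL) and ATP (1.25 mM) stimulation; lower signal means less secretion.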
TDP1 cell noCPT: qHTS for Inhibitors of human tyrosyl-DNA phosphodiesterase 1 (TDP1): qHTS in cells in absence of CPT. AID 686978, 2013. 420,000 tested, 15% active. DT40 Tdp1-/- hTDP1 cells, no CPT, ATP luminescence, 48 h. Potency, µM (series often up to 46.2 µM), for inactives: at the top dose activity change, negative = growth inhibition, most hits filed as inhibitors; further: potency means the concentration at half of the fitted maximal effect; on the % scale 0 is the no-effect control and ±100 the full control effect; nearly all actives have a fitted effect of over 55% in size
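Camptothecin absent (DMSO only). Human TDP1-complemented DT40 knockout cells, 400 cells/well, 37 °C for minimum 48 hr; ATP measured via CellTiter-Glo, 30 min dark incubation, luminescence.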
TGFb SMAD3 inh: qHTS for Inhibitors of TGF-b; 410,000 tested, 1.2% active; AID 588855, 2011; Potency, µM (highest dose often 46.1 µM), for the others: at the top dose activity, negative = inhibition, most hits filed as inhibitors; HepG2 CAGA-GFP TGF-b/SMAD3 reporter, GFP fluorescence, 18 h; TGF-beta stimulated, 500 pg/mL final; further: potency means the concentration at half of the fitted maximal effect; on the % scale 0 is the no-effect control and ±100 the full control effect; nearly all actives have a fitted effect of over 65% in size
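First, reporter cells (HEPG2 CAGA-GFP) rested 2 h at 37 degrees C. Next, compounds were pinned in and TGF-beta added to 500 pg/mL final. After 18 h, GFP was imaged per cell and summed per well.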
HepG2 viability: qHTS for Inhibitors of TGF-b: Cytotox Counterscreen; HepG2 CAGA-GFP viability, ATP luminescence, 18 h; Potency, µM (series often up to 46.1 µM), for inactives: top-dose activity change, negative = cytotoxicity, actives largely listed as cytotoxic; 410,000 tested, 0.76% active; AID 588856, 2011; further: potency means the concentration at half of the fitted maximal effect
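CellTiter-Glo luminescence gave cytotoxicity after 18 hours at 37 degrees C. The cells were HepG2 CAGA-GFP in 1% FBS DMEM, stimulated with 500 pg/mL TGF-beta after compound addition. %Activity was normalised to no-cell wells (complete cell-killing) and DMSO (no toxicity), and curves were fitted and classified.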
TDP1 cell CPT: qHTS for Inhibitors of human tyrosyl-DNA phosphodiesterase 1 (TDP1): qHTS in cells in presence of CPT. AID 686979, 2013. 420,000 tested, 12% active. Potency, µM (series often up to 46.2 µM), without a hit: at the highest dose activity change, negative = growth inhibition, actives largely listed as inhibitors. chicken DT40 Tdp1-/-;hTDP1 cells + 20 nM CPT, ATP luminescence, 48 h; further: potency means the concentration at half of the fitted maximal effect; on the % scale 0 is the no-effect control and ±100 the full control effect; nearly all actives have a fitted effect of over 55% in size
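Cell growth measured by CellTiter-Glo luminescence after a minimum 48 h, 37 C compound exposure with 20 nM CPT in Tdp1-knockout DT40 cells stably expressing hTDP1, seeded 400/well; qHTS titration format.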
* hit, by the source's call; ? = inconclusive; · = not tested or not shown; [ ] = dose if it differs, or a comment. Sampled rows, rich in hits. Any-hit rate of the full collection: about 18%. Unless noted, the call rests on the fitted dose curve; in most records, active means well fitted curve in the direction sought with a large enough effect; inconclusive means small, poorly fitted or top-dose-only effect, or another doubt; inactive means no such curve, though single readings can be large; an effect the other way counts as inactive or inconclusive.

SMILES | TDP1 block | IL1B secr inh | TDP1 cell noCPT | TGFb SMAD3 inh | HepG2 viability | TDP1 cell CPT
CC(C)N1C(=O)c2ccccc2NS1(=O)=O | 8.1% | · | -6.6% | · | · | 5.8%
CCC(c1nnnn1C1CCCC1)N1CCC2(CC1)C(=O)NCN2c1ccccc1 (stereo unspecified) | · | -14.6 | -23.9% | 8.0% | -46.0% | ?
CCOc1ccccc1N1C(=O)NC(=O)/C(=C/c2ccc3c4c(cccc24)CC3)C1=O | 0.0% | -89.4* | ? | -4.0% | 5.5% | ?
Cc1ccc(-c2nn(Cc3ccccc3)cc2C=O)cc1C | -8.0% | -22.5 | 16.4µM* | 4.8% | -26.2% | ?
COC1=CC(=O)O[C@@H](/C=C\c2ccccc2)C1 | 9.7%[21 µM] | · | · | · | · | ·
OC[C@@H]1[C@@H](O)[C@H](O)[C@H]2[C@@H](O)CCN21 | 5.6% | · | · | · | · | ·
OC(O)C(Cl)(Cl)Cl | 7.1% | · | -0.6% | · | · | -1.3%
c1ccoc1 | 15.5% | · | · | · | · | ·
CC(C)C1C(=O)O[C@@H]2CCN3CC=C(COC(=O)[C@](C)(O)[C@]1(C)O)[C@H]23 (stereo partly specified) | 12.1% | · | · | · | · | ·
O=C1CCCCC1 | 0.9% | -25.1 | -0.2% | 2.7% | -3.8% | 12.3%
O=C1CC[C@]2(O)C3Cc4ccc(O)c5c4C2(CCN3CC2CC2)C1O5 (stereo partly specified) | 12.4%[56.1 µM] | · | -5.0% | · | · | -1.1%
Cc1c(N=Cc2c(O)n(Cc3ccccc3)c(=O)[nH]c2=O)c(=O)n(-c2ccccc2)n1C | 2.5% | -71.6* | -11.2% | -2.8% | 3.0% | 1.8%
CCc1ccccc1NC(=O)c1cccn(Cc2ccccc2F)c1=O | 0.0% | · | -0.5% | -12.1% | -4.7% | -9.6%
NC(Cc1ccccc1)c1nn[nH]n1 (stereo unspecified) | · | -2.5 | -7.8% | 48.4% | 9.1% | 1.0%
O=C1NC(=S)NC(=O)C1=Cc1ccc(Br)s1 | 9.8% | -100.4* | 9.2µM* | ? | -47.3% | 10.3µM*
O=C(CCl)c1ccc(Oc2ccc(C(=O)CCl)cc2)cc1 | 13.6% | · | ? | · | · | ?
CC(C)CC(CN)CC(=O)O (stereo unspecified) | 7.3%[56.1 µM] | · | · | · | · | ·
CC(C)CC1(CCc2ccccc2)C(=O)NC(=O)NC1=O | · | 19.9 | -8.4% | 2.4% | 3.2% | 4.6%
O=CN1CC2CC(C1)c1cccc(=O)n1C2 (stereo unspecified) | 2.4% | · | -4.5% | · | · | 1.6%
Cc1c(-c2ccc(Br)cc2)c(=O)oc2ccc(OC(=O)N3CCOCC3)cc12 | 2.6% | · | ? | ? | -35.0% | ?
COc1ccccc1CNCCc1cccc(Cl)c1 | · | · | 14.6µM* | -1.7% | -26.1% | 18.4µM*
O=P(Oc1ccccc1)(Oc1ccccc1)C(Nc1ccccc1)c1ccccc1 (stereo unspecified) | 0.0% | 0.0 | 16.4µM* | ? | -27.5% | ?
CCN1CCN(c2ccc(NC(C)=O)cc2Cl)CC1 | 1.2% | 2.9 | 24.9% | -13.1% | -23.6% | 2.8%
O=c1c2ccccc2nc(Cc2ccccc2)n1-c1ccccc1O | 2.4% | -27.2 | -20.3% | -11.0% | -13.9% | -6.3%
CCN1C[C@@]2(COC)CC[C@H](O)[C@@]34[C@@H]2C[C@@H]([C@@H]13)[C@]1(O)C[C@@H](OC)C2C[C@H]4[C@H]1[C@H]2OC(C)=O | 10.3%[21 µM] | · | · | · | · | ·
SMILES | TDP1 block | IL1B secr inh | TDP1 cell noCPT | TGFb SMAD3 inh | HepG2 viability | TDP1 cell CPT
COC(=O)C1=C(c2ccc(Cl)c(C(F)(F)F)c2)C[C@@H]2CC[C@H]1N2C(=O)N1CCC(O)(c2ccc(Cl)cc2)CC1 | 1.0% | -82.6* | ? | 14.1µM* | -46.1% | ?
Cc1cccc(Cn2cccc(C(=O)Nc3cc(C)on3)c2=O)c1 | 0.0% | · | -22.7% | ? | 4.6% | -23.0%
O=C(Nc1ccc(Oc2ccccc2)cc1)c1ccc(F)c(S(=O)(=O)N2CCN(c3cccc(Cl)c3)CC2)c1 | 2.6% | · | 3.66µM* | -1.2% | -3.3% | 1.84µM*
CCOc1ccccc1CNCCc1ccc2c(c1)OCO2 | 5.3% | -59.8* | ? | 4.2% | -2.2% | ?
Oc1ccc2c3c1OC1C(O)CC[C@]4(O)C(C2)N(CC2CCC2)CC[C@]314 (stereo partly specified) | -7.3%[56.1 µM] | · | 0.1% | · | · | 7.3%
CCCCn1nnnc1C(CCSC)N1CCC2(CC1)C(=O)NCN2c1ccccc1 (stereo unspecified) | · | -21.2 | ? | ? | -17.3% | 23.1µM*
COC(=O)CSC1=NP(=S)(SCC(=O)OC)N2CCCC2=C1C#N (stereo unspecified) | -2.1% | -94.3* | ? | -30.0% | -17.2% | -26.1%
Cc1cccc(NC(=O)CSc2nc3ccccc3c(=O)n2C)c1C | · | -10.0 | 4.11µM* | -3.6% | 2.1% | 8.2µM*
O=C(COc1ccccc1[N+](=O)[O-])N1CCN(CCc2ccncc2)CC1 | 0.5% | · | ? | 20.5% | 20.3% | -16.4%
O=C1NC(=S)NC(=O)C1=Cc1c(Cl)cccc1Cl | · | -98.6* | 16.4µM* | 7.4% | -10.1% | 10.3µM*
Oc1ccc2c3c1OC1c4oc5ccccc5c4C[C@@]4(O)[C@@H](C2)N(CC2CC2)CC[C@]314 (stereo partly specified) | 2.6% | -50.1* | ? | -4.6% | -20.9% | -25.3%
O=C1NCN(c2ccccc2)C12CCN(C(c1cccc3ccccc13)c1nnnn1Cc1ccccc1)CC2 (stereo unspecified) | · | ? | 23.1µM* | ? | -8.0% | 18.4µM*
CC[C@H](C)[C@H]1O[C@]2(C=C[C@@H]1C)C[C@@H]1C[C@@H](C/C=C(\C)[C@@H](O[C@H]3C[C@H](OC)[C@@H](O[C@H]4C[C@H](OC)[C@@H](O)[C@H](C)O4)[C@H](C)O3)[C@@H](C)/C=C/C=C3\CO[C@@H]4[C@H](O)C(C)=C[C@@H](C(=O)O1)[C@]34O)O2 | · | · | 16.4µM* | · | · | ?
C[N+]1(C)CCCCC1COC(=O)C(O)(c1ccccc1)c1ccccc1 (stereo unspecified) | · | · | -1.7% | · | · | -3.4%
CN(C)c1ccc(CNC(=O)Cn2c(=O)oc3cc(S(=O)(=O)N4CCCCCC4)ccc32)cc1 | 7.6% | · | -28.3% | ? | -34.7% | 11.6µM*
CC1=C(O)C(=O)C=C2C1=CC=C1C2(C)CCC2(C)C3CC(C)(C(=O)O)CCC3(C)CCC12C (stereo unspecified) | · | -57.0* | 1.03µM* | 2µM* | 3.16µM* | 1.3µM*
O=[N+]([O-])c1ccc(S(=O)(=O)N2CCn3cccc3C2c2ccccc2F)cc1 (stereo unspecified) | 13.0% | · | 16.4µM* | ? | -3.3% | ?
O=C(Cn1c(=O)oc2cc(Cl)ccc21)Nc1cccc(C(F)(F)F)c1 | 2.8% | · | 18.4µM* | ? | -38.8% | 18.4µM*
CC12CC[C@H]3[C@@H](CCC4(O)C[C@H](O)CCC34/C=N/NC(=O)c3ccccc3Cl)C1(O)CCC2C1=CC(=O)OC1 (stereo partly specified) | 3.9% | -5.6 | -0.2% | -18.0% | -6.1% | 0.9%
Cc1n[nH]c(C)c1CCCCOc1ccc([N+](=O)[O-])cc1 | · | 12.4 | ? | ? | -22.5% | 14.6µM*

Compound activity: PubChem, National Center for Advancing Translational Sciences (NCATS)
